# Results filed as inconclusive are left out. Entries that show only a call come without a potency. Calls of active or inactive are those of the source. Unless noted, calls come from the whole dose curve.
# Assay: qHTS assay to identify small molecule agonists of the endoplasmic reticulum stress response signaling pathway (AID 1159516; active = well fitted activation curve with a large enough effect in the signal ratio in the repeat runs, not every such curve was filed as active; the % refers to the signal ratio)
# Details: ESRE-bla HeLa, ER stress beta-lactamase reporter, 5 h; series mostly up to 61 µM
# In short: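 Reporter HeLa cells (ESRE-beta-lactamase) underwent 5 hr compound incubation at 37 C and 5% CO2 in quantitative HTS format. Detection followed 2 hr of FRET substrate loading at room temperature.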
row,Structure (SMILES),outcome
1,CCOP(=S)(Oc1ccc([N+](=O)[O-])cc1)c1ccccc1 (stereo not drawn),inactive
2,CCCCC(O)(Cn1cncn1)c1ccc(Cl)cc1Cl (stereo not drawn),inactive
3,c1ccc(C2CC2)c(OCC2=NCCN2)c1,inactive
4,ClP(Cl)(Cl)(Cl)Cl,inactive
5,O=C(CBr)OCc1ccccc1,inactive
6,CN1C[C@H](CNC(=O)OCc2ccccc2)C[C@@H]2c3cccc4c3c(cn4C)C[C@H]21,inactive
7,C=CCN1CC[C@]23c4c5ccc(O)c4O[C@H]2C(=O)CC[C@@]3(O)[C@H]1C5,inactive
8,Cn1sc(Cl)cc1=O,inactive
9,O=C(NC(=O)c1c(F)cccc1F)Nc1cc(Cl)c(Oc2ncc(C(F)(F)F)cc2Cl)c(Cl)c1,inactive
10,CCCCc1c(C)nc(NCC)nc1OS(=O)(=O)N(C)C,inactive
11,CCO[C@H]1O[C@@H]2OC3(C)CC[C@H]4[C@H](C)CC[C@@H]([C@H]1C)[C@@]24OO3,inactive
12,NC(=O)CI,inactive
13,C[N+](C)(C)CCCl,inactive
14,Nc1ccc([N+](=O)[O-])cc1[N+](=O)[O-],inactive

# Assay: qHTS assay to identify small molecule agonists of the endoplasmic reticulum stress response signaling pathway - cell viability counter screen (AID 1159517);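 note: HeLa cells carrying an ER stress response element beta-lactamase reporter; nearly all actives have a fitted effect of over 50% in size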
# Details: ESRE-bla HeLa viability, CellTiter-Glo luminescence, 5 h; series mostly up to 61 µM
# In short: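 Luminescence readout: CellTiter-Glo, 30 min RT, same wells as the ESRE-bla reporter read. HeLa ESRE-bla, 1,500 cells/well, o/n 37 C; cpd 5 hr 37 C/5% CO2.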
row,Structure (SMILES),Potency
1,CCCCCCCCOC(=O)c1ccc(C(=O)OCCCCCCCC)c(C(=O)OCCCCCCCC)c1,inactive
2,N#Cc1ccc(Cl)cc1,inactive
3,CO/C=C(/C(=O)OC)c1ccccc1COc1cccc(C(F)(F)F)n1,inactive
4,CCOc1nc(F)cc2nc(S(=O)(=O)Nc3c(Cl)cccc3Cl)nn12,inactive
5,CC(c1ccc(O)cc1)(c1ccc(O)cc1)c1ccc(O)cc1,inactive
6,C[C@]12CC[C@H]3[C@@H](CCC4=CC(=O)CC[C@@H]43)[C@@H]1CC[C@@H]2OC(=O)CCC1CCCCC1,inactive
7,CN1[C@@H]2CC[C@H]1CC(OC(=O)c1cc(Cl)cc(Cl)c1)C2 (stereo partly drawn),inactive
8,COc1cc(Cl)c(OC)cc1Cl,inactive
9,CCOP(=S)(OCC)SCSCC,inactive
10,Cc1c(F)c(F)c(COC(=O)C2C(/C=C(\Cl)C(F)(F)F)C2(C)C)c(F)c1F (stereo not drawn),inactive
11,CC[C@H]1C[C@H]2[C@@H]3CCC4=CC(=O)CC[C@@H]4[C@H]3CC[C@]2(C)[C@H]1O,inactive
12,COc1ccc(-c2ccccc2)cc1NNC(=O)OC(C)C,inactive
13,O=[Se]=O,inactive
14,CCc1ccc(C(=O)NN(C(=O)c2cc(C)cc(C)c2)C(C)(C)C)cc1,inactive
15,COC(=O)C(C)N(C(=O)Cc1ccccc1)c1c(C)cccc1C (stereo not drawn),inactive
16,CC(C)O.CC(C)O.OCCN(CCO)CCO.OCCN(CCO)CCO.[Ti],inactive

row,Structure (SMILES),Potency
1,Cc1ccccc1C(=O)Nc1cccc(OC(C)C)c1,inactive
2,ClCc1cccc(Cl)c1,inactive
3,N#CCC#N,inactive
4,CCOS(C)(=O)=O,inactive
5,CCOP(=S)(Oc1ccc([N+](=O)[O-])cc1)c1ccccc1 (stereo not drawn),inactive
6,CCCCC(O)(Cn1cncn1)c1ccc(Cl)cc1Cl (stereo not drawn),inactive
7,ClP(Cl)(Cl)(Cl)Cl,inactive
8,O=C(CBr)OCc1ccccc1,inactive
9,CN1C[C@H](CNC(=O)OCc2ccccc2)C[C@@H]2c3cccc4c3c(cn4C)C[C@H]21,inactive
10,Cn1sc(Cl)cc1=O,inactive
11,O=C(NC(=O)c1c(F)cccc1F)Nc1cc(Cl)c(Oc2ncc(C(F)(F)F)cc2Cl)c(Cl)c1,inactive
12,CCCCc1c(C)nc(NCC)nc1OS(=O)(=O)N(C)C,inactive
13,CCO[C@H]1O[C@@H]2OC3(C)CC[C@H]4[C@H](C)CC[C@@H]([C@H]1C)[C@@]24OO3,inactive
14,NC(=O)CI,inactive
15,Nc1ccc([N+](=O)[O-])cc1[N+](=O)[O-],inactive

# Assay: qHTS assay to identify small molecule antagonists of the retinoid-related orphan receptor gamma (ROR-gamma) signaling pathway - cell viability counter screen (AID 1159520; active = well fitted cell-killing curve with a large enough effect in the repeat runs; note: nearly all actives have a fitted effect of over 50% in size; note: potency is the fitted concentration of half-maximal effect)
# Details: Tet-on RORgamma CHO cells viability, ATP luminescence, 16 h; series mostly up to 92.4 µM
# In short: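 Tet-on ROR gamma CHO cells (1,000/well) were plated 4 hr, given compounds in DMSO for 2 hr at 37 C, then induced with 1 uM final doxycycline for 16 hr. Viability was read as ATP by CellTiter-Glo luminescence after 30 min.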
row,Structure (SMILES),Potency
1,CCCCCCCCOC(=O)c1ccc(C(=O)OCCCCCCCC)c(C(=O)OCCCCCCCC)c1,inactive
2,CCOc1nc(F)cc2nc(S(=O)(=O)Nc3c(Cl)cccc3Cl)nn12,inactive
3,CC(c1ccc(O)cc1)(c1ccc(O)cc1)c1ccc(O)cc1,inactive
4,C[C@]12CC[C@H]3[C@@H](CCC4=CC(=O)CC[C@@H]43)[C@@H]1CC[C@@H]2OC(=O)CCC1CCCCC1,inactive
5,CN1[C@@H]2CC[C@H]1CC(OC(=O)c1cc(Cl)cc(Cl)c1)C2 (stereo partly drawn),inactive
6,COc1cc(Cl)c(OC)cc1Cl,inactive
7,CCOP(=S)(OCC)SCSCC,inactive
8,CC[C@H]1C[C@H]2[C@@H]3CCC4=CC(=O)CC[C@@H]4[C@H]3CC[C@]2(C)[C@H]1O,inactive
9,COC(=O)c1cncn1C(C)c1ccccc1 (stereo not drawn),inactive
10,CCc1ccc(C(=O)NN(C(=O)c2cc(C)cc(C)c2)C(C)(C)C)cc1,inactive
11,COC(=O)C(C)N(C(=O)Cc1ccccc1)c1c(C)cccc1C (stereo not drawn),inactive
12,CC(C)O.CC(C)O.OCCN(CCO)CCO.OCCN(CCO)CCO.[Ti],inactive
13,Cc1ccccc1C(=O)Nc1cccc(OC(C)C)c1,inactive
14,ClCc1cccc(Cl)c1,inactive
15,CCOP(=S)(Oc1ccc([N+](=O)[O-])cc1)c1ccccc1 (stereo not drawn),inactive
16,c1ccc(C2CC2)c(OCC2=NCCN2)c1,inactive
17,O=C(CBr)OCc1ccccc1,inactive
18,CN1C[C@H](CNC(=O)OCc2ccccc2)C[C@@H]2c3cccc4c3c(cn4C)C[C@H]21,inactive
19,C=CCN1CC[C@]23c4c5ccc(O)c4O[C@H]2C(=O)CC[C@@]3(O)[C@H]1C5,inactive
20,Cn1sc(Cl)cc1=O,61.1 µM (active)
21,CCCCc1c(C)nc(NCC)nc1OS(=O)(=O)N(C)C,inactive
22,CCO[C@H]1O[C@@H]2OC3(C)CC[C@H]4[C@H](C)CC[C@@H]([C@H]1C)[C@@]24OO3,inactive
23,C[N+](C)(C)CCCl,inactive

# Reference: PubChem BioAssay (Tox21)
